In the assay the target is furin, P09958. Put plainly: furin cleavage Z-score vs untreated control; higher = more cleavage, active = 3.5 or more, inactive = 1 or less, 8 variable residues between constant flanks. The procedure, abridged:
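Read counts from sequencing released DNA gave abundance for each bead-bound 8-mer peptide–cDNA fusion cut by purified furin over 7.5, 15 or 30 min. The cleavage Z-score compares log counts with furin-free reactions after lowess adjustment and median absolute deviation scaling.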

This is one part of the list. The true hit rate is not given.
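Also: purified furin at 1:10 enzyme:substrate in 50 mM HEPES pH 7.5.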

Chain of furin, P09958 (P09958 whole entry, the tested form may be a part): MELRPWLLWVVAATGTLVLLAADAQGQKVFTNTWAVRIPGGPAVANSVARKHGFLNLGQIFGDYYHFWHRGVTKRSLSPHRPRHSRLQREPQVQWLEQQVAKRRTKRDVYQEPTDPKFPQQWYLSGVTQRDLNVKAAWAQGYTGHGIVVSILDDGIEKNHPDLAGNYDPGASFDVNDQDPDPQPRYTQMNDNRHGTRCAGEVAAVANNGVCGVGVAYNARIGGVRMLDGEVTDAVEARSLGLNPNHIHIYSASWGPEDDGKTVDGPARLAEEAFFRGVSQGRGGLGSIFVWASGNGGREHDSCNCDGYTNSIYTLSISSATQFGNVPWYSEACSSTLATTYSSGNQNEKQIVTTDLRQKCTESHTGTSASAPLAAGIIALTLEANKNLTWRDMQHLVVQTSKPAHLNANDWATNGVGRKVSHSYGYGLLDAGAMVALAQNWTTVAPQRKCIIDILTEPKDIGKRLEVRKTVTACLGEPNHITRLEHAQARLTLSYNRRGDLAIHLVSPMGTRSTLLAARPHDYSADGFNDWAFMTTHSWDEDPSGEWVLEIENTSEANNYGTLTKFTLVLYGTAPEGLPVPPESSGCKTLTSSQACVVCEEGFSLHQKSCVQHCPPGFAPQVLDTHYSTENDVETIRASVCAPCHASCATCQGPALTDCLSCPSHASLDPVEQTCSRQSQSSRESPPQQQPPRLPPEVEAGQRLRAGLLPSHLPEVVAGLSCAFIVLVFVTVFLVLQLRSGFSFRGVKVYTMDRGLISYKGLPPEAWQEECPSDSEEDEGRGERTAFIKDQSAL

Consider CATSQTLLFNAGNASASA [HC1062], for which the “furin cleavage Z-score” value was 0.00122 (inactive) (7.5 min), -0.692 (inactive) (15 min) and -0.503 (inactive) (30 min).

For CAVLKRDVDIAGNASASA [FS-1815], the “furin cleavage Z-score” value was 1.04 (7.5 min), -1.55 (inactive) (15 min) and 0.353 (inactive) (30 min).

CARLKRDPGIAGNASASA [FS-2350]: the “furin cleavage Z-score” value (7.5 min) was 3.26, the “furin cleavage Z-score” value (15 min) is 4.16 (active) and the “furin cleavage Z-score” value (30 min) is 3.42.

Turning to CARLKPTLHGAGNASASA [HC967], the “furin cleavage Z-score” value by setting is: (7.5 min) -0.75 (inactive); (15 min) -0.713 (inactive); (30 min) 0.566 (inactive).

As for CARLKRLFLAAGNASASA [FS-2991], the “furin cleavage Z-score” value (7.5 min) was 0.382 (inactive), the “furin cleavage Z-score” value (15 min) is -1.83 (inactive) and the “furin cleavage Z-score” value (30 min) is -1.56 (inactive).

In the case of CAVRKRSPWLAGNASASA [FS-3142], the “furin cleavage Z-score” value is -1.29 (inactive) (7.5 min), 0.44 (inactive) (15 min) and 1.17 (30 min).

CARLKRDRSAAGNASASA [FS-2220]: the “furin cleavage Z-score” value reads like this: (7.5 min) 6.33 (active); (15 min) 8.55 (active); (30 min) 8.68 (active).

On to CARLKRDLATAGNASASA [FS-2043], for which the “furin cleavage Z-score” value (7.5 min) was 9.22 (active), the “furin cleavage Z-score” value (15 min) is 11.3 (active) and the “furin cleavage Z-score” value (30 min) was 9.07 (active).

As to CAVRKRDLQTAGNASASA [FS-3140], the “furin cleavage Z-score” value is 2.53 (7.5 min), 5.9 (active) (15 min) and 5.02 (active) (30 min).

In the case of CAVRKRQVSLAGNASASA [FS-3141], the “furin cleavage Z-score” value reads like this: (7.5 min) -1.04 (inactive); (15 min) -0.0874 (inactive); (30 min) 0.617 (inactive).

For the sequence CAKTPCSAHLAGNASASA [HC2474], the “furin cleavage Z-score” value runs as follows: (7.5 min) -0.289 (inactive); (15 min) -0.529 (inactive); (30 min) -1.11 (inactive).

For the sequence CAMEWCSQHLAGNASASA [HC1708], the “furin cleavage Z-score” value (7.5 min) is 0.411 (inactive), the “furin cleavage Z-score” value (15 min) was 0.726 (inactive) and the “furin cleavage Z-score” value (30 min) is 0.812 (inactive).

In the case of CAEDVVCCSMAGNASASA [HC1368], the “furin cleavage Z-score” value reads like this: (7.5 min) -0.171 (inactive); (15 min) 0.686 (inactive); (30 min) 0.101 (inactive).

Regarding CATTQCSGSWAGNASASA [HC1882], the “furin cleavage Z-score” value is -0.496 (inactive) (7.5 min), -1.36 (inactive) (15 min) and -0.763 (inactive) (30 min).

As for CAFRVGLHEYAGNASASA [HC1234], the “furin cleavage Z-score” value is, setting by setting: (7.5 min) -0.864 (inactive); (15 min) -0.389 (inactive); (30 min) -0.313 (inactive).

As to CAEVPCHRPPAGNASASA [HC2419], the “furin cleavage Z-score” value is -0.0603 (inactive) (7.5 min), 1.24 (15 min) and -0.795 (inactive) (30 min).

With CAEACSLTPPAGNASASA [HC1414], the “furin cleavage Z-score” value is 0.244 (inactive) (7.5 min), -0.208 (inactive) (15 min) and -0.022 (inactive) (30 min).

In the case of CARRTRSFSWAGNASASA [FS-1790], the “furin cleavage Z-score” value runs as follows: (7.5 min) 0.729 (inactive); (15 min) 1.95; (30 min) 2.68.

As to CARRRRQLDPAGNASASA [FS-2598], the “furin cleavage Z-score” value (7.5 min) is 8.96 (active), the “furin cleavage Z-score” value (15 min) is 10.1 (active) and the “furin cleavage Z-score” value (30 min) is 7.56 (active).

In the case of CARRTRFISLAGNASASA [FS-2601], the “furin cleavage Z-score” value (7.5 min) was -0.682 (inactive), the “furin cleavage Z-score” value (15 min) was 1.63 and the “furin cleavage Z-score” value (30 min) was determined as 1.87.

With CARRRRQEEKAGNASASA [FS-2794], the “furin cleavage Z-score” value reads like this: (7.5 min) -0.167 (inactive); (15 min) 1.69; (30 min) -1.54 (inactive).

For CARRRRSMDPAGNASASA [FS-3067], the “furin cleavage Z-score” value runs as follows: (7.5 min) 8 (active); (15 min) 9.64 (active); (30 min) 7.14 (active).

For the sequence CARRTRSRSPAGNASASA [FS-2521], the “furin cleavage Z-score” value was 2.04 (7.5 min), 2.53 (15 min) and 4.49 (active) (30 min).

In the case of CARRRRELDPAGNASASA [FS-2076], the “furin cleavage Z-score” value was 11.6 (active) (7.5 min), 10.7 (active) (15 min) and 8.52 (active) (30 min).

For CALAAGVGIYAGNASASA [HC1660], the “furin cleavage Z-score” value runs as follows: (7.5 min) 0.247 (inactive); (15 min) -0.366 (inactive); (30 min) 0.0629 (inactive).

In the case of CAVGWPAPQGAGNASASA [HC715], the “furin cleavage Z-score” value was 0.307 (inactive) (7.5 min), 1.62 (15 min) and 0.189 (inactive) (30 min).

On to CAECPCHRPSAGNASASA [HC2340], for which the “furin cleavage Z-score” value is 0.0178 (inactive) (7.5 min), -0.268 (inactive) (15 min) and -1.23 (inactive) (30 min).

Regarding CARRRRELEPAGNASASA [FS-1867], the “furin cleavage Z-score” value is, setting by setting: (7.5 min) 10.9 (active); (15 min) 11 (active); (30 min) 7.47 (active).

As to CARATRFWDPAGNASASA [FS-2650], the “furin cleavage Z-score” value was -0.242 (inactive) (7.5 min), -0.738 (inactive) (15 min) and 0.257 (inactive) (30 min).

Consider CARRTRDLDPAGNASASA [FS-2520], for which the “furin cleavage Z-score” value runs as follows: (7.5 min) 8.58 (active); (15 min) 8.71 (active); (30 min) 7.24 (active).

In the case of CATVDFSLDPAGNASASA [HC891], the “furin cleavage Z-score” value reads like this: (7.5 min) -0.614 (inactive); (15 min) -1.09 (inactive); (30 min) -1.01 (inactive).

For the sequence CAPSWGPTDPAGNASASA [HC213], the “furin cleavage Z-score” value was -0.72 (inactive) (7.5 min), -1.18 (inactive) (15 min) and 1.35 (30 min).

Turning to CALGPRFKRLAGNASASA [FS-269], the “furin cleavage Z-score” value was 9.05 (active) (7.5 min), 10.1 (active) (15 min) and 9.85 (active) (30 min).

In the case of CAWGSRFKKLAGNASASA [FS-317], the “furin cleavage Z-score” value is 0.17 (inactive) (7.5 min), -0.284 (inactive) (15 min) and 0.58 (inactive) (30 min).

CAWGNRFKKLAGNASASA [FS-315]: the “furin cleavage Z-score” value (7.5 min) is -1.19 (inactive), the “furin cleavage Z-score” value (15 min) is 0.33 (inactive) and the “furin cleavage Z-score” value (30 min) was -1.11 (inactive).

Regarding CAWGPRFKRLAGNASASA [FS-209], the “furin cleavage Z-score” value (7.5 min) is 6.86 (active), the “furin cleavage Z-score” value (15 min) was 8.43 (active) and the “furin cleavage Z-score” value (30 min) is 8.5 (active).

Regarding CAHSKKKCDEAGNASASA [HC858], the “furin cleavage Z-score” value (7.5 min) was 0.938 (inactive), the “furin cleavage Z-score” value (15 min) is -0.00521 (inactive) and the “furin cleavage Z-score” value (30 min) was -0.176 (inactive).

With CASPPCSAHLAGNASASA [HC2499], the “furin cleavage Z-score” value is 1.04 (7.5 min), -0.446 (inactive) (15 min) and 0.95 (inactive) (30 min).

With CAYVCCSMSYAGNASASA [HC1989], the “furin cleavage Z-score” value (7.5 min) was 0.374 (inactive), the “furin cleavage Z-score” value (15 min) was -0.0389 (inactive) and the “furin cleavage Z-score” value (30 min) is 0.11 (inactive).

CAVVSCSMSYAGNASASA [HC2037]: the “furin cleavage Z-score” value is 0.59 (inactive) (7.5 min), -1.65 (inactive) (15 min) and 0.705 (inactive) (30 min).

On to CAPVPRQKRSAGNASASA [FS-1387], for which the “furin cleavage Z-score” value (7.5 min) is 10.9 (active), the “furin cleavage Z-score” value (15 min) is 10.8 (active) and the “furin cleavage Z-score” value (30 min) is 8.52 (active).

Take CAPVPCHRPSAGNASASA [HC2319]: the “furin cleavage Z-score” value runs as follows: (7.5 min) 0.318 (inactive); (15 min) 1.19; (30 min) 0.255 (inactive).

Regarding CAPVPRQRRPAGNASASA [FS-557], the “furin cleavage Z-score” value reads like this: (7.5 min) 1.31; (15 min) 0.43 (inactive); (30 min) -0.0302 (inactive).

CAGPKDQKRSAGNASASA [FS-1002]: the “furin cleavage Z-score” value runs as follows: (7.5 min) 0.96 (inactive); (15 min) 0.905 (inactive); (30 min) 0.353 (inactive).

As for CAIHRRTPRSAGNASASA [FS-1213], the “furin cleavage Z-score” value is, setting by setting: (7.5 min) 10.3 (active); (15 min) 8.47 (active); (30 min) 7.15 (active).

In the case of CARVYRQKRSAGNASASA [FS-561], the “furin cleavage Z-score” value reads like this: (7.5 min) 12.1 (active); (15 min) 12.4 (active); (30 min) 9.77 (active).

For the sequence CAPVFRQKRSAGNASASA [FS-620], the “furin cleavage Z-score” value runs as follows: (7.5 min) 14.1 (active); (15 min) 12.3 (active); (30 min) 9.55 (active).

For the origin of these results see the supplement of paper PMC3545927.
